Data published in ChEMBL document CHEMBL1961873, “Compounds: GSK PKIS; Assays: Nanosyn kinase panel” (2012).
Values joined by “and” are separate entries in the source; they are usually repeats but may differ in a detail not shown here. Equal values may be shown once.

What was measured:
[1] = molecular target: Calcium/calmodulin-dependent protein kinase type II subunit alpha (Homo sapiens) (UniProt Q9UQM7); conditions: at 1 µM;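 further: reported value is a mean percent inhibition of CAMK2A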
[2] = molecular target: Calcium/calmodulin-dependent protein kinase type II subunit delta (Homo sapiens) (UniProt Q13557); conditions: at 0.1 µM
[3] = molecular target: Calcium/calmodulin-dependent protein kinase type II subunit delta (Homo sapiens) (UniProt Q13557); conditions: at 1 µM
[4] = molecular target: T1, Calcium/calmodulin-dependent protein kinase type IV (Homo sapiens) (UniProt Q16566); conditions: at 0.1 µM
T1 sequence (whole entry): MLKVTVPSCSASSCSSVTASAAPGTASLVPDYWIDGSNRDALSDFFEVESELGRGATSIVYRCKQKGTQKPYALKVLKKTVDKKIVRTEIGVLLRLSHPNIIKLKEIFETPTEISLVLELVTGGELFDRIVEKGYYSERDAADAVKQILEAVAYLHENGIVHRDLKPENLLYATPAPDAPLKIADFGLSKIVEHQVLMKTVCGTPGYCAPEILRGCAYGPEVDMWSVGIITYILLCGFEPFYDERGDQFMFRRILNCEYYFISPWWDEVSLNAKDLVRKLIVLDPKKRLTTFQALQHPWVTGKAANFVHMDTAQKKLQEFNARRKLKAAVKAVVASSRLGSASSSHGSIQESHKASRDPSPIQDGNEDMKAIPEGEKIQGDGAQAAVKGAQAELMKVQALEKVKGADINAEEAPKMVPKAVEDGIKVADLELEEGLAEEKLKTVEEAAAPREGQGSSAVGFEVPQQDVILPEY

[5] = molecular target: T1, Calcium/calmodulin-dependent protein kinase type IV (Homo sapiens); conditions: at 1 µM
[6] = molecular target: T2, Serine/threonine-protein kinase Chk1 (Homo sapiens) (UniProt O14757); conditions: at 0.1 µM
T2 sequence (whole entry): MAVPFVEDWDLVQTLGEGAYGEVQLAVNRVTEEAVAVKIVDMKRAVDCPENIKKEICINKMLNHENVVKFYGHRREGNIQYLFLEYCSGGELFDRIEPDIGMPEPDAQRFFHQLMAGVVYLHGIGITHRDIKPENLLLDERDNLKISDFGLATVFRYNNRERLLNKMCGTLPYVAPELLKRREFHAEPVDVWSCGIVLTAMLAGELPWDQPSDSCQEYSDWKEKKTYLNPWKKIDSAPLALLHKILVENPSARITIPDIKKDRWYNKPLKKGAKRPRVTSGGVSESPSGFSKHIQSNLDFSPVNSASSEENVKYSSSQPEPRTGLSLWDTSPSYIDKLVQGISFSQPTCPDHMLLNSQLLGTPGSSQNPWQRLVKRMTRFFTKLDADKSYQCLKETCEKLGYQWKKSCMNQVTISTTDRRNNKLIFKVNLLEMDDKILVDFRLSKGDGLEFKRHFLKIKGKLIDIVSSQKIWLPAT

[7] = molecular target: T2, Serine/threonine-protein kinase Chk1 (Homo sapiens); conditions: at 1 µM
[8] = molecular target: Serine/threonine-protein kinase Chk2 (Homo sapiens) (UniProt O96017); conditions: at 0.1 µM
[9] = molecular target: Serine/threonine-protein kinase Chk2 (Homo sapiens) (UniProt O96017); conditions: at 1 µM
[10] = molecular target: Death-associated protein kinase 1 (Homo sapiens) (UniProt P53355); conditions: at 0.1 µM;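 further: reported figure is the mean inhibition of DAPK1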
Death-associated protein kinase 1 (Homo sapiens), sequence (P53355 whole entry, looked up): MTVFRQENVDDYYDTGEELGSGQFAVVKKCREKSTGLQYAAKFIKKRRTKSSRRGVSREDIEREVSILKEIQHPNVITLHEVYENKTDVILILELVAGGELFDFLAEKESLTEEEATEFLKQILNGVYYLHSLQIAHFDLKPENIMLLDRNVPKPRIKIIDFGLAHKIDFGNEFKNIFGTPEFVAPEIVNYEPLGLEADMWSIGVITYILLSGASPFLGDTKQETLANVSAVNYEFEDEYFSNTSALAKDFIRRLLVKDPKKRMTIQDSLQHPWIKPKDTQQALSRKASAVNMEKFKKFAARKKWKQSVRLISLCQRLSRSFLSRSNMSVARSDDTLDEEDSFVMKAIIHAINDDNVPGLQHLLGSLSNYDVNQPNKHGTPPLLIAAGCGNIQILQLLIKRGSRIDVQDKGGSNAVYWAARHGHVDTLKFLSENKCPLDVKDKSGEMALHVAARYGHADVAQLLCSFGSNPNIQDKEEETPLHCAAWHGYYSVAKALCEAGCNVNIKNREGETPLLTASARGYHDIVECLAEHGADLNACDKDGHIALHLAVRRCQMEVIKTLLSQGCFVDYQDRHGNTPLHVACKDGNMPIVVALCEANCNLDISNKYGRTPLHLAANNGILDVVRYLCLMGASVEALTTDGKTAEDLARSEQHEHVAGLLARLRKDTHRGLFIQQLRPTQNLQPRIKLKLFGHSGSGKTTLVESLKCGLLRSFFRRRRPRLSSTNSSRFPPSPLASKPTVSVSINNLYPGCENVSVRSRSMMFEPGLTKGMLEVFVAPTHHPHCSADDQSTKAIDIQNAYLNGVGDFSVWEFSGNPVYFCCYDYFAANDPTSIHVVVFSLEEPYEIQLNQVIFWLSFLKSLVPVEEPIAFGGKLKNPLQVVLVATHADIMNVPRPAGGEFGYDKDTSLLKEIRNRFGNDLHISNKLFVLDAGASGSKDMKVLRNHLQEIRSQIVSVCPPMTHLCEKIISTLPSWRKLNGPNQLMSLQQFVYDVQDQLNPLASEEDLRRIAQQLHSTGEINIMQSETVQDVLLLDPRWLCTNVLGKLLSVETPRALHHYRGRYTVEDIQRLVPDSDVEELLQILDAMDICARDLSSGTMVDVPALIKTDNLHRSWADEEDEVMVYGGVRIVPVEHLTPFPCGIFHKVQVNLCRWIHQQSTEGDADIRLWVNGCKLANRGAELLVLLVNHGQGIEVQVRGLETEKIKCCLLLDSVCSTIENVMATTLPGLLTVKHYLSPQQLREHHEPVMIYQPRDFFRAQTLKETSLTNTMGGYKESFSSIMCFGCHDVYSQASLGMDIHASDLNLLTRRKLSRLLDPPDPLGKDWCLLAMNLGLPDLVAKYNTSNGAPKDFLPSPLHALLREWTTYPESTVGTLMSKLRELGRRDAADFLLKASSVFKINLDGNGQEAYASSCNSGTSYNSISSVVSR

Calcium/calmodulin-dependent protein kinase type II subunit delta (Homo sapiens), sequence (Q13557 whole entry): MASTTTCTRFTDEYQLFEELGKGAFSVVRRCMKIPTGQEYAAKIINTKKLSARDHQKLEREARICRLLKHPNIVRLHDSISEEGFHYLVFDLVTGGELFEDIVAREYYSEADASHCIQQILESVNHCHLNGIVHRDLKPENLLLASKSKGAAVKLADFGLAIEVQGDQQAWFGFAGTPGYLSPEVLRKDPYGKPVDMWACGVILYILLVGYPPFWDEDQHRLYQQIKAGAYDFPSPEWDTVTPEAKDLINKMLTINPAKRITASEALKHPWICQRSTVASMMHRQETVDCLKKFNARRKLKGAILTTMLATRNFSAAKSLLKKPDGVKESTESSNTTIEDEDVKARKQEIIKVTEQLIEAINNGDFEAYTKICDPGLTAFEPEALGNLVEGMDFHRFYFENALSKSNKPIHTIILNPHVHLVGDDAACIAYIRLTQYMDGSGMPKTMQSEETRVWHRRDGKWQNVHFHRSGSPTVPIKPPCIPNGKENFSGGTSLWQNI
Serine/threonine-protein kinase Chk2 (Homo sapiens), sequence (O96017 whole entry): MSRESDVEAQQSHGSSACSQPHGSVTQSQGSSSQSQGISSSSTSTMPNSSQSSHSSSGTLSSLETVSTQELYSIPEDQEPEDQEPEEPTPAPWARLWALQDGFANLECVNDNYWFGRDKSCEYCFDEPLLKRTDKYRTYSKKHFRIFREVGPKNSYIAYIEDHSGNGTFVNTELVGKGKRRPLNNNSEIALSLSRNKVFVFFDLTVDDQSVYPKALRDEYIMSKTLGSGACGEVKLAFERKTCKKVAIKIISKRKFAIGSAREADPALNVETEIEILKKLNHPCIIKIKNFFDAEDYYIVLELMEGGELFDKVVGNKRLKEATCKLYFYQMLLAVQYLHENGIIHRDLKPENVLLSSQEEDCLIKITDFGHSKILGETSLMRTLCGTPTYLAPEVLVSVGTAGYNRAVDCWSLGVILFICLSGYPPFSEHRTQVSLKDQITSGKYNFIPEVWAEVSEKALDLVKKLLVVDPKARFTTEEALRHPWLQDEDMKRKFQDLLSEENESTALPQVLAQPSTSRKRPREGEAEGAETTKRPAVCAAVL
Calcium/calmodulin-dependent protein kinase type II subunit alpha (Homo sapiens), sequence (Q9UQM7 whole entry): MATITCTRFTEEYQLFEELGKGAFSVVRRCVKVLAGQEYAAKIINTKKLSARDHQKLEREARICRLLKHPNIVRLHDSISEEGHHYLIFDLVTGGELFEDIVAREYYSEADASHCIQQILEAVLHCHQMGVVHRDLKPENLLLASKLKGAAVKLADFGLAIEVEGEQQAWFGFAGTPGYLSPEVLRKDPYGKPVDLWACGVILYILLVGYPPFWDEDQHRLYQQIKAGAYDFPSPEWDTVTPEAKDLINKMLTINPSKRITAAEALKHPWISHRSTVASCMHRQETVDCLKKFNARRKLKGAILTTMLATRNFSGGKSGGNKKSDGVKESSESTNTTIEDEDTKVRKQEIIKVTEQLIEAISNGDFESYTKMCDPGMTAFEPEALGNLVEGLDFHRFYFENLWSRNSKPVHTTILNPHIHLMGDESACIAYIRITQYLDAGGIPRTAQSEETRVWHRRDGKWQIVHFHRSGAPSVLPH

Compound | inhibition [1] | inhibition [2] | inhibition [3] | inhibition [4] | inhibition [5] | inhibition [6] | inhibition [7] | inhibition [8] | inhibition [9] | inhibition [10]
CS(=O)(=O)CCNCc1ccc(-c2ccc3ncnc(Nc4ccc(OCc5cccc(C(F)(F)F)c5)cc4)c3c2)o1 | 2.36% | 3.02% | 7.55% | -2.56% | -0.39% | 5.09% | 7.64% | 4.17% | 5.4% | 6.71%
CCS(=O)(=O)c1ccc(OC)c(Nc2ncc(-c3cccc(C(C)=O)c3)o2)c1 | 1.16% | 1.73% | 3.23% | -3% | -5.43% | -0.75% | -1.38% | 1.62% | 3.67% | 2.47%
COc1ccc(Nc2ncc(-c3ccccc3)o2)cc1OC | 4.71% | 0.93% | 8.26% | -0.62% | 1.46% | -0.04% | 50.5% | -0.14% | 2.24% | 1.44%
CN(C)CCNC(=O)Nc1ccc(N(C)c2ccnc(Nc3ccc(CS(C)(=O)=O)cc3)n2)cc1 | 4.63% | 4.54% | 5.02% | 0.83% | -0.68% | 3.83% | 0.79% | 3.72% | 11.9% | 3.93%
COc1cccc(-n2ncc3c(N/N=C/c4ccc(C(=O)NCCN(C)C)cc4)ncnc32)c1 | 10.4% | 8.19% | 36.1% | 0.48% | 1.87% | 2.47% | 5.69% | 0.95% | 3.14% | 3.46%
CS(=O)(=O)Nc1ccc(-c2cc(-c3ccccc3)cc(C(N)=O)c2N)cc1 | -1.32% | 0.44% | 1.39% | -3.34% | -0.72% | 3.76% | 0.63% | 1.07% | 1.94% | 2.28%
c1ccc(-c2n[nH]cc2-c2ccnc(-c3ccc(OCCn4ccnc4)cc3)c2)nc1 | -1.38% | -0.35% | 0.74% | 0.1% | -0.86% | -5.5% | -4.71% | -3.83% | -2.77% | -7.91%
O=C1Nc2ccccc2/C1=C1\CCc2cc(O)ccc21 | 8.04% | 6.22% | 13% | 0.46% | -0.69% | -1.18% | 9.92% | 1.37% | 21.3% | -1.94%
Cc1nnc(-c2cccc(-c3ccc(C(=O)NCC4CC4)cc3)c2)o1 | 3.99% | 3.26% | 6.04% | -2.72% | -2.97% | 4.9% | 5.14% | 3.86% | 4.86% | 5.32%
Cc1ccc(-c2cc3c(NC(=O)C4CC4)ncnc3o2)cc1 | 4.25% | 3.37% | 3.7% | -0.74% | 30.3% | -0.37% | 3.47% | 2.56% | 5.07% | 3.63%
CCn1c(-c2nonc2N)nc2cncc(C(=O)NCCNC)c21 | -0.37% | 3.51% | 6.88% | -2.59% | 0.71% | 2.97% | -0.23% | 4.63% | 5.44% | 3.2%
CN1CCC(n2cnc(-c3ccc(F)cc3)c2-c2ccnc(NCCO)n2)CC1 | 3.86% | 1.32% | 3.99% | -3.49% | -5.99% | 1.6% | 6.89% | 4.1% | 5.51% | 4.37%
Nc1nonc1-c1nc2cnccc2n1C1CC1 | 5.07% and 5.46% | 3.94% and 2.63% | 7.79% and 4% | -0.5% and 1.35% | 0.32% and 1.21% | 3.32% and 0.59% | 14.4% and 10.5% | 2.75% and 1.53% | 6.34% and 2.63% | 2.98% and -0.26%
CNC(=O)c1cncc(/C=C/c2ccccc2C)c1 | 3.24% | 2.3% | 3.14% | -1.31% | -2.38% | 5.89% | 5.73% | 2.11% | 3.83% | 6.54%
O=C(Nc1n[nH]c2nnc(-c3cccnc3)cc12)C1CC1 | 1.88% | -1.25% | 1.45% | 1.28% | 0.43% | 0.7% | -2.5% | -1.27% | -0.14% | -1.32%
CCCNc1cccc(-n2ncc3c(N/N=C/c4ccncc4)ncnc32)c1 | 3.36% | 1.11% | 1.17% | -2.8% | -3.1% | -4.03% | -5.65% | -4.06% | 0.34% | -6.43%

Compound | inhibition [1] | inhibition [2] | inhibition [3] | inhibition [4] | inhibition [5] | inhibition [6] | inhibition [7] | inhibition [8] | inhibition [9] | inhibition [10]
O=C(O[C@H]1CN[C@H](C#Cc2cc3ncnc(Nc4ccc(OCc5cccc(F)c5)c(Cl)c4)c3s2)C1)N1CCOCC1 | 3.21% | 3.54% | 2.65% | -1.14% | -3.95% | -1.89% | -1.17% | -1.01% | 2.28% | -1.79%
CN(c1ccc(NC(=O)NCCN2CCOCC2)cc1)c1ccnc(Nc2ccc(CS(C)(=O)=O)cc2)n1 | 1.11% | 1.06% | 3.97% | -3.18% | -5.39% | 4.02% | 3.14% | 2.01% | 6.85% | 4.05%
NS(=O)(=O)c1ccc(N/N=C2\C(=O)Nc3ccc(C(=O)NCc4ccncc4)cc32)cc1 | 5.1% | 3.39% | 11.8% | -2.17% | -4.16% | 2.58% | 11.1% | 4.18% | 19.2% | 4.72%
Cc1cc(O)cc(C)c1/C=C/c1cncc(C(N)=O)c1 | 2.76% | 2.47% | 6.44% | 0.89% | 1.57% | 2.8% | 0.66% | 0.67% | 4% | 1.68%
Nc1ncnc2occ(-c3ccc(NC(=O)Nc4cc(C(F)(F)F)ccc4F)cc3)c12 | 3.84% and -2.75% | 3.01% and -3.72% | 4.94% and 0.29% | 0.92% and -1.47% | 6.17% and 0.48% | 3.39% and 0.89% | 3.36% and 1.22% | 0.48% and -3.48% | 2.69% and -1.74% | 3.18% and 0.64%
CCS(=O)(=O)c1ccc(OC)c(Nc2ncc(-c3cccc(F)c3)o2)c1 | 5.43% | 4.73% | 10.6% | -0.92% | 1.07% | 3.94% | 12.9% | 2.75% | 4.65% | 7.21%
Cc1c2ccc(N(C)c3ccnc(Nc4cccc(S(N)(=O)=O)c4)n3)cc2nn1C | 4.44% | 4.36% | 5.37% | 0.12% | 0.2% | 3.06% | 4.57% | 3.17% | 7.22% | 2.95%
COc1c(C(N)=O)cc(-c2ccc(Cl)cc2)cc1-c1ccc(S(N)(=O)=O)cc1 | 6.07% | 4.78% | 8.49% | -0.13% | 3.77% | -0.02% | 1.33% | 5.72% | 10.5% | 1.52%
NC(=O)c1ccc2c(-c3ccnc(NCCCO)n3)c(-c3ccc(F)cc3)nn2c1 | 3.63% | 4.46% | 3.95% | 0.65% | 0.03% | 8.23% | 7.94% | 10.1% | 10.6% | 11.7%
CCOc1ccc2c(-c3ccnc(Nc4cc(OC)cc(C(F)(F)F)c4)n3)cnn2n1 | -0.03% | 0.7% | 1.42% | 1.18% | -0.28% | 3.19% | 1.38% | -0.97% | 0.04% | 0.8%
NS(=O)(=O)c1ccc(N/N=C2\C(=O)Nc3cccc(CCc4ccncc4)c32)cc1 | 1.32% | -0.63% | 4.29% | 1.59% | 0.34% | 1.74% | 1.93% | -0.6% | 0.61% | -0.39%
COc1cc2c(cc1Nc1nc(Nc3cccc(F)c3C(N)=O)c3cc[nH]c3n1)N(C(=O)CN1CCN(C(C)C)CC1)CC2 | 8.11% | 2.82% | 7.41% | 2.31% | 7.37% | -0.51% | 4.94% | 6.05% | 29.8% | 2.3%
COc1cc(N2CCN(C(C)C)CC2)ccc1Nc1nc(Nc2cccc3ncccc23)c2cc[nH]c2n1 | 1.11% | -0.04% | 9.94% | 1.22% | 4.44% | 0.3% | 1.78% | -0.49% | 4.32% | -1.26%
CC1(C)CC(n2cnc(-c3ccc(F)cc3)c2-c2ccnc(N)n2)CC(C)(C)N1 | -1.67% | 0.69% | -0.31% | 0.52% | -0.57% | -3.33% | -6.27% | -4.96% | -4.4% | -7.58%
O=C(O[C@H]1CN[C@H](C#Cc2cc3ncnc(Nc4ccc5c(ccn5Cc5cc(F)ccc5F)c4)c3s2)C1)N1CCOCC1 | 3.57% | 4.06% | 3.62% | 0.33% | 1.34% | -1.01% | -1.69% | -0.02% | 6.4% | -3.56%
